FLuc inh: Photinus pyralis luciferase inhibition; Potency, µM (series often up to 115 µM), hits mostly inhibitors; purified P. pyralis luciferase, luminescence, biochemical; actives 2.5% (n = 76,000); P08659; note: % is set by controls: 0 for no effect and ±100 for the full control effect; nearly all actives have a fitted effect of over 65% in size
Target sequence (P08659 whole entry, looked up): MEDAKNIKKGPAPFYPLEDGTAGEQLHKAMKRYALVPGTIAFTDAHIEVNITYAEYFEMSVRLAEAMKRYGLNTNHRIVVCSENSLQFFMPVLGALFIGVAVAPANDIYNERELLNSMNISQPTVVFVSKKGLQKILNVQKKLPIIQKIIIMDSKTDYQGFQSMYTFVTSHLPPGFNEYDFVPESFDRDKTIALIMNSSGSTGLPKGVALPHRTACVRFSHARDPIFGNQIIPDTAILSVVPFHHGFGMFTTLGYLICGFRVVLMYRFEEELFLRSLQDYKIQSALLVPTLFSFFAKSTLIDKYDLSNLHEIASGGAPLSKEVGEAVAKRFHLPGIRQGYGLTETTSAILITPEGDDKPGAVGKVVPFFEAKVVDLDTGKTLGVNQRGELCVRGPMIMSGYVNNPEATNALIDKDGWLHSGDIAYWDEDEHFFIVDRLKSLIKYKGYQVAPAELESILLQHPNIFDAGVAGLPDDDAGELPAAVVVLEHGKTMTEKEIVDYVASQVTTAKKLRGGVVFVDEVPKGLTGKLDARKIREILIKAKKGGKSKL
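Cell-free enzyme assay, 10nM P. pyralis luciferase, luciferin and ATP each at 10uM. Inhibition profiled over a 6-point titration, read as luminescence.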
hNpr1 antagonist: human Npr1 receptor antagonism; P16066; HEK293 hNpr1 GloSensor cGMP, ANP-stimulated luminescence; Potency, µM (series often up to 46.3 µM), without a hit: top-dose activity change, negative = inhibition, usual class: inhibitors; actives 1.6% (n = 76,000); AID 1347048; calls by dose curve; note: % is set by controls: 0 for no effect and ±100 for the full control effect; nearly all actives have a fitted effect of over 60% in size
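Compound pre-incubated 30 min at room temperature on GloSensor-loaded HEK293 cells stably carrying hNpr1 and the pGS-40F cGMP biosensor. Stimulation uses hNppA at 0.1 nM final; luminescence is taken at baseline and 20 min post-agonist.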
3T3 cytotox: NIH 3T3 cell cytotoxicity | NIH 3T3 viability, CellTiter-Glo ATP luminescence, 48-72 h | Potency, µM (series often up to 96.7 µM), for the others: top-dose activity change, negative = cytotoxicity, usual class: inhibitors | actives 4.3% (n = 94,000) | AID 1345082; note: % is set by controls: 0 for no effect and ±100 for the full control effect; nearly all actives have a fitted effect of over 55% in size
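Viability of NIH 3T3 cells after 48 or 72 hr compound treatment at 37 °C was assessed by CellTiter-Glo, with luminescence imaged following a 10 min room-temperature step.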
HEK cytotox: kills HEK 293 cells; HEK 293 viability, ATP luminescence (CellTiter-Glo), 48-72 h; Potency, µM (titrated, usually from 115 µM), without a hit: at the highest dose activity change, negative = cytotoxicity, actives largely listed as inhibitors; actives 6.6% (n = 94,000); note: % is set by controls: 0 for no effect and ±100 for the full control effect; nearly all actives have a fitted effect of over 60% in size
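250 HEK 293 cells/well; compound by pintool; incubated 48 or 72 hr at 37 degree Celsius; CellTiter-Glo added, 10 min RT, luminescence imaged.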
GPT2 inh: blocks human glutamate pyruvate transaminase 2. Recombinant GPT2, coupled pyruvate oxidase/HRP Amplex Red fluorescence. Potency, µM (top dose mostly 57.7 µM), for the others: top-dose activity change, negative = inhibition, actives largely listed as inhibitors. actives 0.25% (n = 100,000). AID 1671188; note: % is set by controls: 0 for no effect and ±100 for the full control effect; nearly all actives have a fitted effect of over 60% in size
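GPT2 10ng/uL, a-KG 250uM, L-Ala 2mM, HEPES pH7.5 + 0.0001% Tween; 30 min RT. Then Amplex mix (PO/HRP/ThPP), 30 min RT dark, fluorescence. AOA 50uM used as positive control.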
Npr1 antag conf: confirmation of human Npr1 natriuretic peptide receptor antagonists; shares compounds with hNpr1 antagonist; HEK293 hNpr1 cGMP GloSensor luminescence, ANP-stimulated; Potency, µM (titrated, usually from 57.6 µM), for the others: top-dose activity change, negative = inhibition, hits mostly inhibitors; actives 76% (n = 1,400); AID 1347044; calls by dose curve; note: nearly all actives have a fitted effect of over 70% in size
Npr2 selectivity: hNpr2 antagonism, selectivity versus Npr1; Potency, µM (series often up to 57.6 µM), inactives show top-dose activity change, negative = inhibition, most hits filed as inhibitors; HEK293 hNpr2 GloSensor cGMP luminescence, CNP-stimulated; shares compounds with hNpr1 antagonist; actives 67% (n = 1,400); calls by dose curve; note: nearly all actives have a fitted effect of over 70% in size
FLuc inh counter: counter-screen for Npr1 antagonists: firefly luciferase inhibitors; purified FLuc enzyme, luminescence, Km substrate; Potency, µM (titrated, usually from 57.6 µM), for the others: at the top dose activity change, negative = inhibition, hits mostly inhibitors; actives 0.7% (n = 1,400); shares compounds with hNpr1 antagonist; AID 1347047; note: series mostly up to about 58 µM; 0% is about no effect
GloSensor ctrl: counter-screen for Npr1 antagonists: GloSensor control cell line; AID 1347051; HEK293 GloSensor cGMP, SNP-stimulated, luminescence; actives 69% (n = 1,400); Potency, µM (series often up to 57.6 µM), for inactives: at the top dose activity change, negative = inhibition, hits mostly inhibitors; shares compounds with hNpr1 antagonist; calls by dose curve; note: % is set by controls: 0 for no effect and ±100 for the full control effect; nearly all actives have a fitted effect of over 70% in size
Active calls of the source: *; i = inactive; ? = inconclusive; · = not tested or not shown; [ ] = dose if it differs, or a comment. In the library only some 10% were active in any assay of this set; here they are far more common. Unless noted, calls come from the whole dose curve; as a rule, active = well fitted curve in the direction sought with a large enough effect; inconclusive = small, poorly fitted or top-dose-only effect, or another doubt; inactive = no such curve, though single readings can be large; an effect the other way counts as inactive or inconclusive. Potency is the fitted concentration of half-maximal effect.

SMILES | FLuc inh | hNpr1 antagonist | 3T3 cytotox | HEK cytotox | GPT2 inh | Npr1 antag conf | Npr2 selectivity | FLuc inh counter | GloSensor ctrl
COc1ccc(-c2noc(CC3CCN(C(=O)C4CCN(C(=O)c5ccccc5)CC4)CC3)n2)cc1 | i | 8.9µM* | ? | ? | i | 19µM* | 17µM* | 0% | 12µM*
Oc1ccccc1CN1C[C@H](O)C[C@H]1c1nc(-c2ccc3c(c2)OCO3)no1 | ? | -3%[70.6 µM] | -17%[138 µM] | -20%[172 µM] | -9%[88.5 µM] | · | · | · | ·
O=C(Nc1ccc(Oc2ccccc2)cc1)O[C@@H]1CO[C@H]2[C@@H]1OC[C@@H]2NC(=O)c1ccc(C(F)(F)F)cc1 | i | 11µM* | ? | ? | ? | 22µM* | 14µM* | -2% | 15µM*
Cc1oc(C(O)c2ccccc2F)nc1C(=O)Nc1ccccc1 (configuration not stated) | ? | -30%[70.6 µM] | ? | ? | 4%[88.5 µM] | · | · | · | ·
Cc1ccc(-n2ncc3c2CCCC3NC(=O)c2cc(C(C)C)no2)cc1C (configuration not stated) | i | 14µM* | ? | ? | -17% | 17µM* | 17µM* | -7% | 12µM*
O=C(c1cc2n(n1)CC(c1ccc(Cl)cc1)OC2)N1CCN(c2ccccn2)CC1 (configuration not stated) | i | -28% | ? | ? | i | · | · | · | ·
N#Cc1ccc(C(=O)NC2CCN(c3cc(-c4ccc(Cl)cc4)[nH]n3)CC2)cc1 | i | ? | -20% | ? | i | ? | ? | -2% | ?
COCCN1C(=O)c2ccccc2C(C(=O)Nc2cc(Cl)ccc2OC)C12CCCC2 (configuration not stated) | i | ? | -22% | ? | i | 14µM* | 8.6µM* | 5% | 11%
O=C1c2c(nc(COc3ccc4c(c3)OCO4)n2Cc2ccccc2)NCCN1Cc1ccccc1F | i | ? | ? | 35µM* | -10% | 24µM* | ? | 4% | ?
O=S(=O)(c1ccc(Cl)cc1)N1CCOC[C@H](Oc2ccc(C(F)(F)F)cc2)C1 | i | -24% | ? | ? | 1% | ? | ? | 4% | ?
O=C(CCc1ccccc1)N1CC(Oc2ccc(-c3noc(C4CC4)n3)cc2)C1 | i | 14µM* | ? | 28µM* | i | 15µM* | 17µM* | 2% | 15µM*
COc1ccc(CN2C[C@H]3CN(Cc4ccc5c(c4)OCCO5)CCN3C2=O)cc1 | i | 10µM* | ? | ? | 5%[88.5 µM] | 14µM* | 16µM* | -14%[86.2 µM] | 14µM*
COc1ccc(Cl)cc1C(=O)N1CCC2(CC1)NC(=O)N(c1cccc(F)c1)N2 | i | 5% | ? | ? | ? | · | · | · | ·
Cc1ccc(C#N)c(N2CCC3(CC2)CC(c2ccccc2)C(=O)N3C)n1 (configuration not stated) | i | -9% | ? | ? | 4% | · | · | · | ·
CC1=C(C(=O)OC(C)C)C(c2ccc(C)cc2)CC(=O)N1Cc1cccc(C#N)c1 (configuration not stated) | i | ? | ? | 35µM* | -13% | ? | ? | 1% | -2%
